Cycloheximide cs: counter-screen hit for Shiga toxin inhibitors, cycloheximide; 300,000 compounds, 12% hits; max response, %; cell reporter, cycloheximide protein synthesis inhibition counterscreen; in the data active = max response mostly above about 13%, no sharp cut-off; inactive = mostly below about 14%; also: read at 38.3 µM for the half of the compounds with a filed dose
Marburg entry inh: inhibitors of Marburg virus binding or cell entry | Marburg virus pseudotyped entry inhibition, cell reporter | 300,000 compounds, 1.8% hits | Potency, µM (highest dose often 37.8 µM), hits mostly inhibitors; calls by dose curve; tested in HEK293 cells
Shiga toxin inh: inhibitors of Shiga toxin in Vero cells. Vero cells, Shiga toxin protein synthesis inhibition reporter. inhibition, % at 38.7 µM. 290,000 compounds, 9.2% hits; in the data active = inhibition mostly above about 28%, no sharp cut-off; inactive = mostly below about 43%
LASV entry inh: Lassa virus entry inhibition | Lassa virus pseudotype entry inhibition, cell reporter | Potency, µM (top dose mostly 37.9 µM), hits mostly inhibitors | 300,000 compounds, 1.2% hits; calls by dose curve; tested in HEK293 cells; also: nearly all actives have a fitted effect of over 50% in size
Pf growth 48h: inhibits P. falciparum growth in the first generation, 48 h; P. falciparum luciferase growth in erythrocytes, 48 h; Potency, µM (titrated, usually from 28.7 µM), hits mostly inhibitors; 310,000 compounds, 5.9% hits
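Compounds are pin-transferred into medium, infected erythrocytes (2% hematocrit, 0.1% parasitemia final) are added, and plates sit one parasite generation at 37 C in 5% CO2. Detection reagent is then added and luminescence measured.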
Pf growth 96h: inhibits malaria parasite growth, 96 h. AID 504834. 320,000 compounds, 6.9% hits. P. falciparum luciferase reporter growth, 96 h. Potency, µM (series often up to 28.7 µM), most hits filed as inhibitors
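96 h incubation, 37 C, 5% CO2, of luciferase-reporter P. falciparum-infected RBCs (2% hematocrit, 0.05% parasitemia final) with test compounds; endpoint luminescence.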
Each line names hits and unclear results; the compound was inactive in the other large screens; ! = not confirmed by another sample. Sampled rows, rich in hits. Any-hit rate of the full collection: about 19%. Unless noted, calls follow the shape of the dose curve; as a rule, active = well fitted inhibition curve with a large enough effect; inconclusive = small, poorly fitted or top-dose-only effect, or another doubt; inactive = no such curve, though single readings can be large or run the other way.

Cc1ccc(NC(=O)C2CCN(S(=O)(=O)c3cccc(C(F)(F)F)c3)CC2)nc1	none (no result: Cycloheximide cs, Shiga toxin inh)
Cc1ccccc1NC(=O)CCN1CCN(CCO)CC1	none
Cc1ccc(NC(=S)NNC(=S)Nc2ccc(C)cc2)cc1	none (no result: Cycloheximide cs, Shiga toxin inh, Pf growth 48h, Pf growth 96h)
O=C(O)C1=NOC(CNC(=O)c2ccccc2Cl)C1 (stereo not drawn)	none
Cc1oc2ccccc2c1CNC(=O)N(C)C	Pf growth 48h inconclusive
COC(=O)C1=C(c2ccc(-c3ccccc3)c(F)c2)C[C@@H]2CC[C@H]1N2C(=O)N1CCCCC1	Pf growth 48h 10µM, Pf growth 96h inconclusive (no result: Cycloheximide cs, Marburg entry inh, Shiga toxin inh, LASV entry inh)
O=C(C1=C[C@@H](c2ccccc2)C[C@@H](OCCCCO)O1)N1CCN(Cc2ccc3c(c2)OCO3)CC1	Pf growth 48h inconclusive, Pf growth 96h inconclusive (no result: Marburg entry inh, LASV entry inh)
Cc1cc(C(=O)Cn2ncc(Cl)c(Cl)c2=O)c(C)n1CC(F)(F)F	Cycloheximide cs 24, Marburg entry inh inconclusive, LASV entry inh inconclusive, Pf growth 96h inconclusive
CS(=O)(=O)N(Cc1ccccc1)c1ccc(C(=O)Nc2ccccc2Sc2ccccc2)cc1	Pf growth 48h 12µM, Pf growth 96h 15µM
CN(C)CCC=C1c2ccccc2C=Cc2ccccc21	Marburg entry inh 6.5µM, LASV entry inh 8.2µM, Pf growth 48h 12µM, Pf growth 96h inconclusive (no result: Cycloheximide cs, Shiga toxin inh)
COc1ccccc1C(=O)Nc1ccccc1C(=O)NCc1ccco1	Cycloheximide cs 32 (no result: Marburg entry inh, LASV entry inh)
CC1CCc2c(nc3sc4c(c3c2N)CCCC4)C1 (stereo not drawn)	Cycloheximide cs 37, Marburg entry inh 11µM, Shiga toxin inh active, Pf growth 96h inconclusive
COc1cc(C(=O)NCCC(=O)NC2CCCCC2)cc(OC)c1OC	Pf growth 96h 9.3µM (no result: Marburg entry inh, LASV entry inh)
CC(C)C[C@@H](CSc1ccc(Br)cc1)N1CCN(CCc2ccccc2)CCC1=O	Pf growth 48h inconclusive, Pf growth 96h inconclusive (no result: Marburg entry inh, LASV entry inh)
CCOP(=O)(OCC)C(NC(=O)Nc1ccc(C)c(Cl)c1)c1ccccc1 (stereo not drawn)	Marburg entry inh inconclusive, LASV entry inh inconclusive, Pf growth 48h inconclusive, Pf growth 96h 15µM
CC(=N[C@@H]1CCCC[C@H]1N=C(C)c1ccccc1O)c1ccccc1O	none
COc1ccc(C(=O)N/N=C\c2ccoc2)cc1	Pf growth 96h 4.65µM (no result: Marburg entry inh, LASV entry inh)
COc1cc(C2CC(=O)Nc3c2c(=O)[nH]c2ncnn32)ccc1O (stereo not drawn)	none (no result: Cycloheximide cs, Shiga toxin inh, Pf growth 48h, Pf growth 96h)
COc1cc(OC)cc(C(=O)NC(C(=O)O)C23CC4CC(CC(C4)C2)C3)c1 (stereo not drawn)	none
Cc1csc(NC(=O)c2cn3ccccc3n2)n1	Marburg entry inh inconclusive, LASV entry inh 3.98µM
COc1ccc(-c2cc(C(=O)Nc3cc(Cl)ccc3O)no2)cc1	Cycloheximide cs 38, Shiga toxin inh 70, Pf growth 48h inconclusive, Pf growth 96h inconclusive (no result: LASV entry inh)
COC(=O)C1=C(c2ccc(-c3ccccc3)c(F)c2)C[C@@H]2CC[C@H]1N2C(=O)N1CCCC1	Pf growth 48h 15µM, Pf growth 96h inconclusive (no result: Cycloheximide cs, Marburg entry inh, Shiga toxin inh, LASV entry inh)
FC(F)Sc1ccc(-n2cc(-c3ccc(Cl)cc3)[n+]3c2CCC3)cc1	Pf growth 48h 0.74µM, Pf growth 96h inconclusive
NC(N)=N/N=C/c1c(Cl)cccc1Cl	Marburg entry inh 11µM, LASV entry inh inconclusive, Pf growth 48h 13µM, Pf growth 96h 3.7µM!
NS(=O)(=O)c1ccc(N=Cc2c(O)n(C3CCCCC3)c(=O)n(C3CCCCC3)c2=O)cc1	Marburg entry inh inconclusive, LASV entry inh inconclusive
CC(C)(C)c1nnc(NC(=O)c2ccc3c(c2)OCO3)s1	Cycloheximide cs 39, Marburg entry inh inconclusive, Shiga toxin inh 170, LASV entry inh inconclusive
Cc1cccn2c(NCc3ccc4c(c3)OCO4)c(-c3ccc(O)cc3)nc12	Pf growth 48h 4.15µM
CC1CCCN(Cc2c(O)ccc3c2O/C(=C\c2ccco2)C3=O)C1 (stereo not drawn)	LASV entry inh inconclusive, Pf growth 48h 2.3µM, Pf growth 96h 3.3µM
COc1ccc(NS(=O)(=O)c2cccc(C(=O)NCc3cccnc3)c2)cc1	Pf growth 48h inconclusive (no result: Cycloheximide cs, Shiga toxin inh)
Nc1ccc(-c2cc(-c3cccc(N)c3)nc(-c3ccccc3)n2)cc1	Pf growth 48h 13.1µM, Pf growth 96h 2.08µM
